The target of one experiment is Protein kinase C beta type (Homo sapiens) (UniProt P05771). The conditions noted are these: at 1 µM.
Protein kinase C beta type (Homo sapiens), sequence (P05771 2-671 limits assumed): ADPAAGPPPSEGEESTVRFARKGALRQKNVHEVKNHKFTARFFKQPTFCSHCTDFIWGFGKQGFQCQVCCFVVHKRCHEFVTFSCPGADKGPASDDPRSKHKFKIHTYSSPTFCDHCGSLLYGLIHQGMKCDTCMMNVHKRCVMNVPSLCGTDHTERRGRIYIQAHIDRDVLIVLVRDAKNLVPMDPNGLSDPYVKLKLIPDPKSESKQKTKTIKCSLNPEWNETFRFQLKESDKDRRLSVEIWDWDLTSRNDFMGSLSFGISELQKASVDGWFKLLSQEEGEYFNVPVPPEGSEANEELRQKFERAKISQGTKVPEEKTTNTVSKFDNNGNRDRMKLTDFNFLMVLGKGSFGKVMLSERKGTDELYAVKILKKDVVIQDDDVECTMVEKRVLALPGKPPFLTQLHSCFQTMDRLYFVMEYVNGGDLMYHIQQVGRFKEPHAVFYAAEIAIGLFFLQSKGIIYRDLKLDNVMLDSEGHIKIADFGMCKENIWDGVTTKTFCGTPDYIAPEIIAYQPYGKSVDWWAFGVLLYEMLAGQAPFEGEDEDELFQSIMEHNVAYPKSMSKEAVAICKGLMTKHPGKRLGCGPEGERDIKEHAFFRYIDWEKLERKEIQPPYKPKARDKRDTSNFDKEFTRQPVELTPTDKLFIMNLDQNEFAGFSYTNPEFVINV
By residual activity is commonly meant the signal under treatment as a percentage of the control signal. For the compound `Oc1cccc(-c2nc(N3CCOCC3)c3oc4ncccc4c3n2)c1`, the residual activity came out at 98%.
Consider `NC(=O)Nc1sc(-c2ccc(F)cc2)cc1C(N)=O`, for which the residual activity was 105%.
Regarding `Cn1sc(=O)n(Cc2ccccc2)c1=O`, the residual activity amounted to 89%.
Still for that read-out and setting: under `Nc1ncnc2[nH]nc(Nc3ccc(F)cc3)c12` stands 113%; under `COc1cc2c(cc1OC)-c1n[nH]c(Nc3cccc(F)c3)c1C2`, 110%.
The same measure, in the same setting: the result for `O=C(CCCc1ccc(-c2ccccc2F)cc1)Nc1ccc(O)cc1` reads 108%; that for `CCCCc1c(-c2ccc(OC)cc2)[nH]c2nccnc12`, 104%.
Take `CC(C)(C)n1nc(Cc2cccc3ccccc23)c2c(N)ncnc21`: the residual activity came out at 104%.
Still for that read-out and setting: the result for `CCCC(=O)Oc1ccc2[nH]c(C(=O)c3cc4ccccc4[nH]3)cc2c1` reads 100%; that for `Nc1ncnc2c1c(-c1ccc(Oc3ccccc3)cc1)cn2C1CCCC1`, 99%.
On to `COc1cc2nccc(Oc3ccc(NC(=S)NC(=O)c4ccccc4C)cc3)c2cc1OC`, for which the residual activity was determined as 98%.
With `COc1cc2ncnc(Nc3cccc(Cl)c3)c2cc1OC`, the residual activity turned out to be 107%.
Still for that read-out and setting: under `CN(C)S(=O)(=O)c1ccc2c(c1)/C(=C/c1cc3c([nH]1)CCCC3)C(=O)N2` stands 116%; under `COc1ccc2c(c1)c(C1=C(c3c[nH]c4ccccc34)C(=O)NC1=O)cn2CCCN(C)C`, 4%; under `O=C1NC(=O)C(c2c[nH]c3ccccc23)=C1c1c[nH]c2ccccc12`, 75%.
For `O=C(O)/C=C/c1cc(Br)c(Br)c(Br)c1Br`, the residual activity is 97%.

A further experiment has the same target. Conditions: at 10 µM.
Consider `NC(=O)Nc1sc(-c2ccc(F)cc2)cc1C(N)=O`, for which the residual activity was 89%.
Take `Cn1sc(=O)n(Cc2ccccc2)c1=O`: the residual activity is 43%.
As to `Nc1ncnc2[nH]nc(Nc3ccc(F)cc3)c12`, the residual activity amounted to 99%.
Same read-out and setting: under `O=C1Nc2ccc(Cl)cc2/C1=C/c1cc(Cl)c(O)c(Cl)c1` stands 90%.
Take `COc1cc2c(cc1OC)-c1n[nH]c(Nc3cccc(F)c3)c1C2`: the residual activity turned out to be 105%.
Regarding `O=C(CCCc1ccc(-c2ccccc2F)cc1)Nc1ccc(O)cc1`, the residual activity came to 101%.
As for `CCCCc1c(-c2ccc(OC)cc2)[nH]c2nccnc12`, the residual activity was 102%.
In the case of `CC(C)(C)n1nc(Cc2cccc3ccccc23)c2c(N)ncnc21`, the residual activity came to 105%.
Take `Nc1ncnc2c1c(-c1ccc(Oc3ccccc3)cc1)cn2C1CCCC1`: the residual activity is 91%.
`COc1cc2nccc(Oc3ccc(NC(=S)NC(=O)c4ccccc4C)cc3)c2cc1OC`: the residual activity turned out to be 101%.
The same measure, in the same setting: under `COc1cc2ncnc(Nc3cccc(Cl)c3)c2cc1OC` stands 108%; under `COc1ccc2c(c1)c(C1=C(c3c[nH]c4ccccc34)C(=O)NC1=O)cn2CCCN(C)C`, 3%; under `O=C1NC(=O)C(c2c[nH]c3ccccc23)=C1c1c[nH]c2ccccc12`, 27%.
With `O=C(O)/C=C/c1cc(Br)c(Br)c(Br)c1Br`, the residual activity was 101%.

A further experiment addresses Protein kinase C gamma type (Homo sapiens) (UniProt P05129). Conditions: at 1 µM.
`Cn1sc(=O)n(Cc2ccccc2)c1=O`: the residual activity came out at 59%.
As to `Cn1c2ccccc2c2c3c(c4c5ccccc5n(CCC#N)c4c21)CNC3=O`, the residual activity was 9%.
Turning to `N#C/C(=C\c1ccc(O)c(O)c1)C(=O)NCc1ccccc1`, the residual activity is 124%.
Regarding `COc1cc2c(cc1OC)-c1n[nH]c(Nc3cccc(F)c3)c1C2`, the residual activity was 104%.
As to `O=C(CCCc1ccc(-c2ccccc2F)cc1)Nc1ccc(O)cc1`, the residual activity worked out at 104%.
For the compound `O=C1NC(=O)c2c1c1c3ccccc3[nH]c1n1cncc21`, the residual activity amounted to 71%.
In the case of `CC(C)(C)n1nc(Cc2cccc3ccccc23)c2c(N)ncnc21`, the residual activity came out at 106%.
Turning to `Nc1ncnc2c1c(-c1ccc(Oc3ccccc3)cc1)cn2C1CCCC1`, the residual activity stood at 111%.
With `NCCNc1ncc(C(N)=O)c(Nc2cccc(C(F)(F)F)c2)n1`, the residual activity is 58%.
`c1ccc(-c2cnc(Nc3ccc(OCCN4CCCC4)cc3)s2)cc1`: the residual activity amounted to 123%.
On the same count and under the same terms, under `COc1ccc2c(c1)c(C1=C(c3c[nH]c4ccccc34)C(=O)NC1=O)cn2CCCN(C)C` stands 3%; under `CC(C)(C)c1nc2c3ccc(F)cc3c3c(=O)[nH]ccc3c2[nH]1`, 40%.
For `O=C1NC(=O)C(c2c[nH]c3ccccc23)=C1c1c[nH]c2ccccc12`, the residual activity was determined as 36%.
Take `O=C(O)/C=C/c1cc(Br)c(Br)c(Br)c1Br`: the residual activity stood at 96%.

Another experiment shares this target. The conditions noted are these: at 10 µM.
For `Cn1sc(=O)n(Cc2ccccc2)c1=O`, the residual activity came out at 3%.
Consider `Cn1c2ccccc2c2c3c(c4c5ccccc5n(CCC#N)c4c21)CNC3=O`, for which the residual activity was 16%.
Consider `N#C/C(=C\c1ccc(O)c(O)c1)C(=O)NCc1ccccc1`, for which the residual activity is 102%.
`COc1cc2c(cc1OC)-c1n[nH]c(Nc3cccc(F)c3)c1C2`: the residual activity stood at 105%.
For the compound `O=C(CCCc1ccc(-c2ccccc2F)cc1)Nc1ccc(O)cc1`, the residual activity came out at 110%.
Regarding `CCCCc1c(-c2ccc(OC)cc2)[nH]c2nccnc12`, the residual activity turned out to be 106%.
Consider `O=C1NC(=O)c2c1c1c3ccccc3[nH]c1n1cncc21`, for which the residual activity came to 56%.
As to `CCN(CC)CCNC(=O)c1c(C)[nH]c(/C=C2\C(=O)Nc3ccc(Cl)cc32)c1C`, the residual activity was 51%.
On the same count and under the same terms, the result for `CC(C)(C)n1nc(Cc2cccc3ccccc23)c2c(N)ncnc21` reads 94%.
Turning to `Nc1ncnc2c1c(-c1ccc(Oc3ccccc3)cc1)cn2C1CCCC1`, the residual activity stood at 104%.
The same measure, in the same setting: under `NCCNc1ncc(C(N)=O)c(Nc2cccc(C(F)(F)F)c2)n1` stands 11%.
For the compound `c1ccc(-c2cnc(Nc3ccc(OCCN4CCCC4)cc3)s2)cc1`, the residual activity is 111%.
For the compound `COc1ccc2c(c1)c(C1=C(c3c[nH]c4ccccc34)C(=O)NC1=O)cn2CCCN(C)C`, the residual activity came to 0%.
Same read-out and setting: the result for `CC(C)(C)c1nc2c3ccc(F)cc3c3c(=O)[nH]ccc3c2[nH]1` reads 46%.
The same measure, in the same setting: the result for `O=C1NC(=O)C(c2c[nH]c3ccccc23)=C1c1c[nH]c2ccccc12` reads 6%; that for `O=C(c1cc2cc(O)ccc2[nH]1)c1cc2cc(O)ccc2[nH]1`, 56%.
In the case of `Nc1ncnc2c1cnn2-c1ccccc1`, the residual activity is 98%.
